Bioassay records from PubChem.
UHRF1 binding: human UHRF1 methylated DNA binding inhibitors. UHRF1 binding to methylated oligo, TR-FRET. AID 687016. inhibition, % at 4.4 µM. 370,000 tested, 0.75% active. Q96T88; in the data active = inhibition above about 21%;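 note: UHRF1 SRA domain binding a hemimethylated CpG hairpin DNA probe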
LEDGF integ inh: blocks HIV-1 LEDGF/p75-dependent DNA integration | 370,000 tested, 0.64% active | inhibition, % at 3.7 µM | TR-FRET IN-LEDGF/p75 DNA integration, Eu/Cy5;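 active = inhibition above the screen-wide mean plus 3 SD, cut at about 13% in these data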;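 note: signal is the Cy5 over europium emission ratio at 671 and 618 nm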
PRMT1 FP inh: inhibitors of human PRMT1. AID 652257. 370,000 tested, 1.3% active. recombinant PRMT1, activity-based probe fluorescence polarization. inhibition, % at 2.79 µM. Q99873;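 active = inhibition above about 21% made by adding two undisclosed values, limit read from the data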
MBD2 DNA inh: blocks human MBD2 binding to methylated DNA; Q9UBB5; TR-FRET, MBD2 binding to methylated oligonucleotide; inhibition, % at 4.4 µM; 370,000 tested, 0.31% active; AID 686964; in the data active = inhibition above about 13%
Target sequence (Q9UBB5 whole entry, looked up): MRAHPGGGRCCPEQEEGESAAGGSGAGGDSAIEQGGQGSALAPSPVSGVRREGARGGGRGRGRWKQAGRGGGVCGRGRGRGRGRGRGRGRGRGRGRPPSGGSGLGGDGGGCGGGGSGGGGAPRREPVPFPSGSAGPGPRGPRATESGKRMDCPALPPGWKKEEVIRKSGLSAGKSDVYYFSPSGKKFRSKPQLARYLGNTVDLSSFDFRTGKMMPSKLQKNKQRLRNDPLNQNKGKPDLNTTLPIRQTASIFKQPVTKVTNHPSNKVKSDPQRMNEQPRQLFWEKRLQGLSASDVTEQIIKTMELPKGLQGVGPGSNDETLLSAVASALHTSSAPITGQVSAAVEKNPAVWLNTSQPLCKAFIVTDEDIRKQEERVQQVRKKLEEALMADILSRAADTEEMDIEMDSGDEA
Numbers stand for hits; – = inactive. Shown are actives, neighbours in structure and some others; about 2.5% of the full set was active somewhere.

SMILES	UHRF1 binding	LEDGF integ inh	PRMT1 FP inh	MBD2 DNA inh
Cn1c(/C=C/c2ccc(Cl)cc2)c([N+](=O)[O-])c(=O)n(C)c1=O	21	–	–	–
CC(C)C[C@@H](CNCC(=O)[C@H](Cc1ccccc1)NC(=O)c1[nH]cnc1C(=O)N[C@@H](C)CN)NC(=O)c1nc[nH]c1C(=O)N[C@@H](C)C(=O)O	23	–	–	–
CN1CCC(=NOc2ccc([N+](=O)[O-])cc2)CC1	–	–	–	–
Cc1sc(N)c(C(=O)c2ccccc2)c1C	–	–	41	–
CC(OC(=O)Cc1c[nH]c2ccccc12)C(=O)NC1CCCCC1C (stereo not given)	23.0	–	–	–
O=C(C[C@@H]1CC[C@@H]2[C@H](COC[C@H](O)CN2C(=O)Nc2ccc(F)cc2)O1)NCCc1ccncc1	–	–	–	–
Cc1ccc2cc(CN(C)S(C)(=O)=O)c(=O)[nH]c2c1	35.2	–	–	–
O=C(CCSCc1ccccc1Cl)NC1CCCC1	24	–	–	–
CC(C)(C)OC(=O)N[C@H](C(=O)OC(C)(C)C)c1ccc(C(F)(F)F)cc1	–	–	–	–
O=C(CSc1nc2[nH]c(=O)cc(O)c2s1)NCCc1ccccc1	–	–	–	–
Cc1cccc(C)c1NC(=O)C(c1ccncc1)n1c(=O)c(-c2cc3ccccc3[nH]2)nc2ccccc21 (stereo not given)	–	–	–	–
CN(C)CCNC(=O)/C(=N\O)c1ccccn1	27	–	–	–
O=c1c2cnn(-c3ccccc3)c2ncn1CCc1ccccc1	47	–	–	–
Cc1ccc(S(=O)(=O)Nc2ccc(Nc3nccn4c(-c5cccc(OC(F)(F)F)c5)cnc34)cc2)cc1	90	–	–	–
CCCCC1Cc2[nH]c(=S)[nH]c(=O)c2C(c2cccc3ccccc23)O1 (stereo not given)	–	–	–	–
CC(C)(C)[C@@H]1C=C(C(=O)NC2CC2)O[C@H](OCc2ccc(CO)cc2)C1	37	–	–	–
CC1CN(C(=O)c2cc3c(=O)n4ccccc4nc3n2C)CC(C)O1 (stereo not given)	27	–	–	–
CCc1nnc(NC(=O)CC23CC4CC(CC(Br)(C4)C2)C3)s1	–	–	–	–
O=C(Nc1ccccc1Cl)C1C2CCC3C(CCC21)C3(Cl)Cl (stereo not given)	–	–	–	–
CCN(c1ccccc1)S(=O)(=O)c1cccc(C(=O)NCC(c2ccc(F)cc2)N2CCOCC2)c1 (stereo not given)	43	–	–	–
Cc1cc2c(nc1C)CCCN2S(=O)(=O)c1ccc(C#N)cc1	–	–	–	–
Fc1ccccc1CNc1ccc(Cl)c(Cl)c1	25	–	–	–
CCc1nc2ccc(C(=O)Nc3cccc(OCC(=O)N(C)C)c3)cn2c1N(C)Cc1ccc(OC)cc1	–	–	–	–
O=C1c2ccccc2C(=O)N1c1ccccc1	–	–	–	–
COc1cc2c(cc1OC)C1CCN3C(=O)CCC3N1CC2 (stereo not given)	–	–	–	–
SMILES	UHRF1 binding	LEDGF integ inh	PRMT1 FP inh	MBD2 DNA inh
NC(=O)C[n+]1cccc(CNC(=O)c2ccc(OC(F)F)cc2)c1	77	–	–	–
O=C(NNc1ccccc1Br)C(=O)n1ccc2ccccc21	66	–	–	–
CC(=O)c1c(C)[nH]c(C(=O)Nc2cccc(C#N)c2)c1C	–	–	–	–
COc1ccc(CCNC(=O)C(=O)NCc2cccs2)cc1OC	–	–	–	–
CN1C(=O)CC(Sc2ccccc2C(=O)O)C1=O (stereo not given)	–	–	–	–
Cc1ccc(-c2cc(-c3nnc(SCC(=O)N4CCOCC4)n3N)[nH]n2)cc1	–	–	–	–
Cc1nnc(SCC(=O)NNC(=O)COc2ccc(Cl)cc2)s1	–	–	–	–
CCCC#Cc1ccc2c(c1)O[C@H](CN(C)C(=O)CC1CC1)[C@H](C)CN([C@@H](C)CO)S2(=O)=O	24	–	–	–
O=C(/C=C/c1ccco1)Nc1cccc(NC(=O)/C=C/c2ccco2)n1	21	–	–	–
CN(C(=O)CSc1nc2ccccc2n1C)C1CCS(=O)(=O)C1 (stereo not given)	–	–	–	–
CCn1c(=O)c(C(=O)NNS(=O)(=O)c2ccc(Br)cc2)c(O)c2ccccc21	35	–	–	–
O=C1C(=O)c2cccnc2-c2ncccc21	–	–	22	–
Cc1ccc(N2C(=O)/C(=C\c3ccco3)SC2=S)cc1	–	–	–	–
Cc1ccc(CNC(=O)C2CC(=O)N(C3CCCCCC3)C2)cc1 (stereo not given)	37	–	–	–
CCC(C)N(C(=O)COC(=O)CNC(=O)c1sc2ccccc2c1Cl)C1CCS(=O)(=O)C1 (stereo not given)	21	–	–	–
COc1cc([N+](=O)[O-])cc(/C=N/NC(=O)C(C)Nc2cccc3ccccc23)c1O (stereo not given)	–	–	–	–
COc1ccc(C(=O)CSc2ccc(-c3ccco3)nn2)cc1	–	–	23	–
CN(C(=O)c1ccc(C#N)cc1)c1nnc(-c2ccccn2)s1	–	–	–	–
CCOc1ccc(NC(=S)C(C#N)=C2N(C)c3ccccc3N2C)cc1	22	–	–	–
Cn1ccnc1SCC(=O)Nc1sccc1C#N	–	–	22	–
Cc1ccc(/C=C/C(=O)c2ccccc2)cc1	–	–	–	–
CCC(=O)N(CCc1ccccc1)Cc1cc2cccc(C)c2[nH]c1=O	–	–	–	–
CC(=O)N(C)c1ccc(NC(=S)NC(=O)/C=C/c2ccco2)cc1	–	–	–	–
O=C(Cc1ccsc1)NCC(c1ccco1)N1CCCCC1 (stereo not given)	25	–	–	–
O=[N+]([O-])c1ccc(/C=C/c2ccncc2)cc1	–	–	–	–
SMILES	UHRF1 binding	LEDGF integ inh	PRMT1 FP inh	MBD2 DNA inh
Cc1ccccc1NC(=O)C(C)Sc1nnc(CN2CCCC2)n1Cc1ccccc1 (stereo not given)	–	–	–	–
COC(=O)c1ccncc1N	–	–	–	–
O=C(c1cc2cccc([N+](=O)[O-])c2oc1=O)N1CCOCC1	–	–	–	–
Nc1ccc(S(=O)(=O)Nc2nccs2)cc1N=Nc1ccccc1[N+](=O)[O-]	–	–	25	–
O=C(NCc1ccccc1)C(c1ccncc1)n1c(=O)c(-c2ccco2)nc2ccccc21 (stereo not given)	–	–	–	–
O=C1CC(c2ccccc2)CC(O)=C1C=NC1CCCC1 (stereo not given)	48	–	–	–
COc1ccc(C(=O)CCC(C)(C)[N+](=O)[O-])cc1OC	–	–	–	–
COc1cc(/C=N/NC(=O)c2cc(C)oc2C)ccc1OCc1ccccc1	–	84	–	–
O=C(Nc1nc(-c2ccccn2)cs1)C1CC1	–	–	–	–
COc1ccc(-n2c(-c3ccccc3)nc(=S)c3c2CCCC3)cc1	–	–	–	–
O=C(Cc1cccs1)N(Cc1cccs1)C1(C(=O)NC2CCCCC2)CCCCC1	–	–	–	–
Cc1ccc(NNC(=O)c2ccno2)cc1C	–	–	23	–
O=C(Sc1n[nH]c(=O)[nH]c1=O)c1ccccc1	–	–	88	–
Cc1cc(O)ccc1N/C=C/c1onc(C)c1[N+](=O)[O-]	–	–	33	–
O=C(N/N=C/c1cc2c(cc1Cl)OCO2)c1cccc(Br)c1	39	–	–	–
